In all, about 1,400 compounds went through this assay and about 1,000 (71%) were called active. The rule behind the calls is not given here. The set was probably picked from earlier hits. Not all results are given here. Entries with a potency or affinity are not part of this list.

This is an account of results in PubChem BioAssay AID652057 (Broad Institute, 2013).

The assay in a line: inhibitors of HIV Env-driven cell fusion, dose response, cherry-pick (AID 652057). As to conditions: HeLa-JRFL Env/CEM21 cell fusion, luciferase; series mostly up to 35 µM.
In the case of `CS(=O)(=O)Nc1ccc2c(c1)[C@H]1C[C@H](CC(=O)N3CCc4ccccc4C3)O[C@H](CO)[C@H]1O2`, the activity change, negative = inhibition result was “inactive”.

Consider `CS(=O)(=O)Nc1ccc2c(c1)[C@@H]1C[C@@H](CC(=O)N3CCc4ccccc4C3)O[C@H](CO)[C@@H]1O2`, for which the activity change, negative = inhibition entry is “inactive”.

In the case of `O=C(C[C@@H]1C[C@@H]2c3cc(NC(=O)C4CCC4)ccc3O[C@@H]2[C@@H](CO)O1)NCc1ccc2c(c1)OCO2`, the activity change, negative = inhibition result is “inactive”.

With `O=C(C[C@@H]1C[C@H]2c3cc(NC(=O)C4CCOCC4)ccc3O[C@H]2[C@@H](CO)O1)NCc1ccccc1`, the activity change, negative = inhibition entry is “inactive”.

For the compound `COC(=O)C[C@@H]1C[C@H]2c3cc(NS(=O)(=O)c4cccc(OC)c4)ccc3O[C@H]2[C@@H](CO)O1`, the activity change, negative = inhibition entry is “inactive”.

In the case of `O=C(C[C@H]1C[C@@H]2c3cc(NC(=O)C4CCOCC4)ccc3O[C@@H]2[C@H](CO)O1)NCc1ccccc1`, the activity change, negative = inhibition entry is “inactive”.

`O=C(C[C@@H]1C[C@@H]2c3cc(NC(=O)c4ccc5c(c4)OCO5)ccc3O[C@@H]2[C@@H](CO)O1)NCc1ccc(Oc2ccccc2)cc1`: the activity change, negative = inhibition entry was “inactive”.

With `O=C(C[C@H]1C[C@H]2c3cc(NS(=O)(=O)c4ccc(F)cc4)ccc3O[C@H]2[C@@H](CO)O1)NCc1ccccc1F`, the activity change, negative = inhibition result was “inactive”.

Take `O=C(C[C@@H]1C[C@@H]2c3cc(NC(=O)Nc4ccccc4)ccc3O[C@@H]2[C@@H](CO)O1)NCc1ccccc1`: the activity change, negative = inhibition result was “inactive”.

For `CN(C)C(=O)C[C@@H]1C[C@@H]2c3cc(NS(=O)(=O)c4ccc(F)cc4)ccc3O[C@@H]2[C@@H](CO)O1`, the activity change, negative = inhibition entry is “inactive”.

As to `O=C(C[C@H]1C[C@@H]2c3cc(NC(=O)Nc4ccc(F)cc4)ccc3O[C@@H]2[C@@H](CO)O1)NCC1CC1`, the activity change, negative = inhibition result is “inactive”.

Consider `O=C(C[C@@H]1C[C@H]2c3cc(NC(=O)Nc4ccc(F)cc4)ccc3O[C@H]2[C@H](CO)O1)NCC1CC1`, for which the activity change, negative = inhibition entry was “inactive”.

Regarding `O=C(C[C@@H]1C[C@@H]2c3cc(NS(=O)(=O)c4ccc(F)cc4)ccc3O[C@@H]2[C@H](CO)O1)NCc1ccccc1F`, the activity change, negative = inhibition result is “inactive”.

Regarding `Cc1cc(C(=O)N2CCC(C(=O)O)CC2)c(C(F)(F)F)o1`, the activity change, negative = inhibition result was “inactive”.

For `CCN(CC)S(=O)(=O)c1cccc(NC(=O)c2ccc(-n3nc(C)cc3C)cc2)c1`, the activity change, negative = inhibition entry is “inactive”.

As to `CCc1nnc(NC(=O)[C@@H](NC(=O)c2cccc(S(=O)(=O)N(CC)CC)c2)C(C)C)s1`, the activity change, negative = inhibition entry was “inactive”.

As for `Cc1cc(Nc2cccc(C(F)(F)F)c2)cc(=O)n1-c1cccc(C(F)(F)F)c1`, the activity change, negative = inhibition entry is “inactive”.

Consider `O=C(Nc1cccc(C(F)(F)F)c1)c1ccc(Cn2cc(Br)cn2)o1`, for which the activity change, negative = inhibition result was “inactive”.

Regarding `O=C(C[C@H]1C[C@H]2c3cc(NC(=O)C4CCC4)ccc3O[C@H]2[C@@H](CO)O1)NCc1ccc2c(c1)OCO2`, the activity change, negative = inhibition result was “inactive”.

On to `CN(C)CCCNC(=O)[C@H]1[C@H](CO)[C@H]2Cn3c(ccc(C4=CCCC4)c3=O)[C@H]2N1CCC(F)(F)F`, for which the activity change, negative = inhibition entry was “inactive”.

Take `O=C(NCc1cccc(F)c1)[C@@H]1[C@@H](CO)[C@@H]2Cn3c(ccc(-c4cccnc4)c3=O)[C@H]1N2CC1CC1`: the activity change, negative = inhibition result was “inactive”.

Regarding `Cc1cc(C)c(CN2CCN(C(=O)Cn3ccc(NC(=O)OCc4ccccc4)nc3=O)CC2)c(C)c1`, the activity change, negative = inhibition entry is “inactive”.

For the compound `CCCNC(=O)C[C@@H]1C[C@@H]2c3cc(NC(=O)CN(C)C)ccc3O[C@@H]2[C@H](CO)O1`, the activity change, negative = inhibition entry is “inactive”.

Regarding `C[C@H](CO)N1C[C@H](C)[C@H](CN(C)C(=O)Nc2ccccc2)Oc2c(NS(=O)(=O)c3ccc(F)cc3)cccc2C1=O`, the activity change, negative = inhibition is 77.5% [at 8 µM] (inactive).

As to `Cc1nn(C)c(C)c1CN(C)S(=O)(=O)c1ccc2ccccc2c1`, the activity change, negative = inhibition entry was “inactive”.

For `O=C(C[C@H]1C[C@H]2c3cc(NC(=O)NC4CCCC4)ccc3O[C@H]2[C@@H](CO)O1)NC1CCCCC1`, the activity change, negative = inhibition result is “inactive”.

Take `COc1ccccc1S(=O)(=O)n1cc(Cc2ccccc2)c(N)n1`: the activity change, negative = inhibition entry is “inactive”.

As to `COc1ccc(S(=O)(=O)N[C@@H]2CC[C@@H](CC(=O)NCCc3ccncc3)O[C@@H]2CO)cc1`, the activity change, negative = inhibition result is “inactive”.

Turning to `O=C(NCC[C@@H]1CC[C@@H](NS(=O)(=O)c2ccccc2F)[C@@H](CO)O1)c1ccc(F)cc1`, the activity change, negative = inhibition result is “inactive”.

For the compound `CC1CN(S(=O)(=O)c2cc(C(=O)NCCC3=CCCCC3)ccc2Cl)CC(C)O1` (stereo not drawn), the activity change, negative = inhibition result was “inactive”.

Consider `O=C(Nc1ccc(F)cc1)Nc1ccc2c(c1)[C@H]1C[C@@H](CC(=O)N3CCCCC3)O[C@H](CO)[C@H]1O2`, for which the activity change, negative = inhibition result was “inactive”.

For the compound `CO[C@@H]1CN(C)C(=O)c2cc(NC(=O)Nc3ccc(Cl)cc3)ccc2OC[C@H](C)N(C)C[C@H]1C`, the activity change, negative = inhibition entry was “inactive”.

Consider `CCOc1ccccc1C(=O)NCC(=O)NNC(=O)CN(C)S(=O)(=O)c1ccc(Cl)cc1`, for which the activity change, negative = inhibition entry is “inactive”.

As to `COc1cccc(S(=O)(=O)N[C@H]2CC[C@H](CC(=O)NCc3ccncc3)O[C@@H]2CO)c1`, the activity change, negative = inhibition entry is “inactive”.

For `CCOC(=O)CN1CCCc2nc(C)c(C)cc21`, the activity change, negative = inhibition entry is “inactive”.

For the compound `C[C@@H]1CN([C@@H](C)CO)S(=O)(=O)c2ccc(-c3ccccc3)cc2O[C@H]1CN(C)S(C)(=O)=O`, the activity change, negative = inhibition entry was “inactive”.

With `CO[C@H]1CN(C)C(=O)c2cc(NC(=O)c3ccc(F)cc3)ccc2OC[C@H](C)N(C(=O)CN(C)C)C[C@@H]1C`, the activity change, negative = inhibition result was “inactive”.

Regarding `CC(CCc1ccco1)NC(=O)CCc1nnc2ccc(NCc3ccccc3Cl)nn12` (stereo not drawn), the activity change, negative = inhibition result was “inactive”.

For the compound `C[C@@H]1CN([C@@H](C)CO)C(=O)Cc2cc(NC(=O)NC3CCCCC3)ccc2O[C@@H]1CN(C)S(=O)(=O)c1ccc(Cl)cc1`, the activity change, negative = inhibition entry was “inactive”.

Regarding `CC1CCCC(C)N1CCCNC(=O)c1nn(C)c2c1CSc1ccccc1-2` (stereo not drawn), the activity change, negative = inhibition result was “inactive”.

`CCOc1ccc(NC2c3ccccc3C(=O)N2Cc2ccco2)cc1` (stereo not drawn): the activity change, negative = inhibition result was “inactive”.

With `Cn1c(=O)oc2cc(S(=O)(=O)NCc3ccncc3)ccc21`, the activity change, negative = inhibition entry was “inactive”.

On to `O=C(C[C@@H]1C[C@H]2c3cc(NC(=O)C4CCOCC4)ccc3O[C@H]2[C@H](CO)O1)NCc1ccccc1F`, for which the activity change, negative = inhibition entry is “inactive”.

For the compound `Cc1noc(C)c1NC(=O)N(C)C[C@H]1OCCCC[C@H](C)Oc2ccc(NC(=O)c3ccccc3)cc2C(=O)N([C@H](C)CO)C[C@@H]1C`, the activity change, negative = inhibition result is “inactive”.

For `CC(C)NC(=O)Nc1ccc2c(c1)C(=O)N([C@@H](C)CO)C[C@H](C)[C@H](CN(C)C(=O)Nc1ccc(F)cc1)O2`, the activity change, negative = inhibition result is “inactive”.

`COc1ccc(S(=O)(=O)n2ccc(-c3ccc(OCCN(C)c4ccccn4)cc3)n2)cc1`: the activity change, negative = inhibition entry was “inactive”.

`COc1ccccc1OCC(=O)c1[nH]c(C)c(C(C)=O)c1C`: the activity change, negative = inhibition entry was “inactive”.

As for `O=C(c1ccccc1)N1CCC(c2nc(-c3ccc(S(=O)(=O)NCC4CCCO4)cc3)no2)CC1` (stereo not drawn), the activity change, negative = inhibition result is “inactive”.
